# Rows were chosen to be rich in hits. Some 2.3% of all compounds tested hit in one or more screens of this group.
# TDP43 rescue: TDP-43 toxicity inhibition in yeast; TDP-43 expressing yeast growth rescue, BacTiter-Glo, 24 h; Potency, µM (doses to about 46.1 µM), most hits filed as activators; actives 1.8% (n = 410,000); note: nearly all actives have a fitted effect of over 50% in size
#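 Readout is BacTiter-Glo luminescence of cell growth, so inhibitors register as activators. TDP-43-expressing yeast at OD600=0.02 in galactose medium, after raffinose pregrowth to mid-log, were incubated with compound for 24 hr at 30 deg C.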
# MmCpn inh: blocks the Methanococcus maripaludis chaperonin Mm-Cpn; purified Mm-Cpn ATPase, ADP Transcreener TR-FRET; Potency, µM (doses to about 76.9 µM), actives largely listed as inhibitors; actives 0.031% (n = 330,000); AID 504842; note: nearly all actives have a fitted effect of over 80% in size
#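 Inhibition of chaperonin ATP hydrolysis is measured as reduced ADP production, detected by competitive TR-FRET in which signal falls with ADP. Final enzyme 25 nM and ATP 10 uM, reacted 30 min at 37°C.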
# aSyn yeast inh: alpha-synuclein toxicity inhibition in yeast | Yeast expressing alpha-synuclein, growth rescue, BacTiter-Glo, 24 h | Potency, µM (top dose mostly 46.1 µM), most hits filed as activators | actives 0.14% (n = 370,000) | AID 652106; note: nearly all actives have a fitted effect of over 65% in size
#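 Galactose-induced alpha-syn yeast (OD600=0.02, raffinose-pregrown) + pinned cpd, 24 hr, 30 deg C; growth by BacTiter-Glo luminescence. Growth restoration scores as activation.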
# FUS suppressor: FUS proteinopathy suppression in yeast | S. cerevisiae FUS-expressing, growth rescue, OD600, 24 h | Potency, µM (titrated, usually from 76.6 µM), usual class: activators | actives 0.24% (n = 390,000); note: nearly all actives have a fitted effect of over 55% in size
#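 Yeast FUS proteinopathy model; galactose-induced FUS (2%), starting OD 0.005. Cpds in dilution series, 24hr, 30C, 99% humidity. Abs 600 nm growth. Pos ctrl CP55940 (top 92uM final); neg ctrl DMSO.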
# CCT modulator: cytosolic chaperonin activity modulation; actives 0.3% (n = 360,000); activity change, % (concentration not given with the values), hits read low; AID 651819; purified chaperonin ATPase assay, HTRF ADP detection, 30 min; in the data active = activity change below about -30%
#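 TRiC at 40 or 20 nM final (batch-dependent) in 30 mM Tris pH 7.4, 100 mM KCl, 5 mM MgCl2, 1 mM DTT, with compound at single 76 uM and 10 uM ATP, 30 min at 37 deg C. ADP detected by HTRF Transcreener, 665/615 ratio.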
# Abeta rescue: compounds reversing amyloid beta toxicity in yeast | yeast expressing A-beta42, growth rescue, OD600, 48 h; response scale: 0% DMSO, 100% iron-clioquinol control | Potency, µM (series often up to 46.1 µM), hits mostly activators | actives 0.063% (n = 410,000); note: nearly all actives have a fitted effect of over 55% in size
#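 Growth rescue measured by 600 nm absorbance after 48 h yeast culture at 30 C with compound. Values normalized between DMSO and an equimolar ferric chloride plus clioquinol control.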
# Numbers stand for hits; n = inactive; u = inconclusive; x = not tested or not shown; [ ] = dose if it differs, or a comment. Unless noted, calls come from the whole dose curve; as a rule, active = well fitted curve in the direction sought with a large enough effect; inconclusive = small, poorly fitted or top-dose-only effect, or another doubt; inactive = no such curve, though single readings can be large; an effect the other way counts as inactive or inconclusive.
SMILES,TDP43 rescue,MmCpn inh,aSyn yeast inh,FUS suppressor,CCT modulator,Abeta rescue
Fc1ccc(/C=C/c2nccc3ccccc23)cc1,x,x,n,x,x,x
Cc1ccc(NC(=O)c2nc(SCc3ccccc3F)ncc2Cl)cc1,x,x,n,x,x,x
O=C(c1ccc(F)cc1)C1CCN(C(=S)Nc2ccc(F)cc2)CC1,22µM,n,n,n,n,u
S=C(Nc1ccc(I)cc1)OC1CCC12CCC(c1ccccc1)CC2 (configuration not stated),x,x,x,n,x,x
CC(C)C1C(=O)N(Cc2cn(CCC3OCCO3)nn2)CCS(=O)(=O)N1Cc1ccc(-c2ccccc2)cc1 (configuration not stated),u,x,n,u,n,n
CCOC(=O)c1ccc(NC(=O)c2c(NCc3sccc3C)sc3c2CCCCC3)cc1,n,x,x,u,x,n
O=c1cc2c(nn1Cc1ccccc1)-c1ccccc1CC2,n,n,n,n,n,n
CCc1ccc(N=c2c([N+](=O)[O-])nn(-c3ccc4c(c3)OCCO4)n2O)cc1,20µM,n,n,n,n,u
Clc1ccc(Sc2cc(Cl)c(-c3ccccc3)nn2)cc1,7.9µM,n,n,n,n,n
COc1ccc(-n2cc(C(=O)c3ccccc3O)cn2)cc1,12.6µM,n,n,n,n,n
O=C(CSC1=NNC(c2ccccn2)S1)Nc1ccccc1 (configuration not stated),12.6µM,n,n,n,n,u
CCN(CC(=O)Nc1ccc2c(c1)OCCO2)C(=O)/C=C/c1ccccc1,n,n,n,n,n,n
Cc1ccc(CNc2nc(Cl)c(C#N)s2)cc1,n,n,n,n,n,n
O=C(COCc1ccncc1)N1CCN(c2ccc(F)cc2Cl)CC1,x,x,x,n,x,x
O=[N+]([O-])c1nn(-c2ccc3c(c2)OCCO3)n(O)c1=Nc1ccccc1,11µM,n,n,n,n,n
CCc1nnc(NC(=O)c2nc(SCc3ccc(F)cc3)ncc2Cl)s1,16µM,x,x,u,x,n
Cc1ccc(Cn2c(SCC(=O)NCc3ccccc3Cl)nc3ccsc3c2=O)cc1,n,x,x,n,x,n
N#CCc1nc(-c2cc3ccccc3oc2=O)cs1,n[0.397 µM],n,n,n,-32.0,n
Oc1ccc(/C=N/Nc2nccnc2Cl)c(O)c1,n,n,11.2µM,x,n,n
COc1ccc(OC)c2sc(NNC(=O)C3COc4ccccc4O3)nc12 (configuration not stated),6.3µM,n,n,n,n,u
Cc1ccccc1C(=O)NNC(=S)NC(=O)c1ccc(Cl)cc1Cl,10µM,n,1.58µM,n,n,u
COc1c(C)cccc1C(=O)Nc1cccc2ccc(C)nc12,22µM,x,x,n,x,n
COc1ccc(CN2C(=O)COc3ccccc32)cc1,u,n,n,n,n,n
COc1ccc(Cc2nc3ccc(C(=O)N(C)Cc4cc(C)[nH]n4)cc3o2)cc1OC,n,n,n,n,-70,n
CC(=O)c1ccc(Oc2ccc(C(C)=O)cc2)cc1,22µM,n,n,n,n,n
SMILES,TDP43 rescue,MmCpn inh,aSyn yeast inh,FUS suppressor,CCT modulator,Abeta rescue
CCNC(=O)C(=O)N/N=C/c1cc([N+](=O)[O-])ccc1O,20µM,n,u,n,n,n
COc1ccccc1C(=O)Nc1ccc(S(=O)(=O)Nc2onc(C)c2C)cc1,n,n,n,n,n,n
Clc1ccc(-c2csc3ncnc(Sc4nnnn4-c4ccccc4)c23)cc1,x,x,n,x,x,x
O=C(NCc1ccco1)c1ccc(Oc2ccccc2)cc1,20µM,n,n,n,n,n
COC(=O)c1ccccc1NC(=O)COc1ccccc1[N+](=O)[O-],u,n,n,n,n,n
COC(=O)c1ccccc1NC(=O)c1cnn2c1NC(=C1CC1)C=C2C(F)F,x,x,n,x,x,x
Cc1nn2c(=O)cc(COC(=O)c3ccccc3NC(=O)c3cccs3)nc2s1,n,x,x,n,x,n
Cc1ccc(C2=NN(C(=O)CSc3nc4ncc(Cl)cc4[nH]3)C(c3ccco3)C2)cc1 (configuration not stated),n,n,n,n,n,n
O=C(OCc1ccccc1)[C@H](Cc1ccccc1)NC(=O)[C@@H]1CC=C[C@@H]2CCN(Cc3ccccc3)C(=O)[C@@H]21,x,x,x,n,x,x
CCCCCCCCN1C(=O)[C@H](CC(=O)NCCCN2CCCC2=O)C[C@@]2(C(=O)OC)CC(C)(C)CC=C12,35.5µM,x,n,u,x,n
Cc1nn(C2CCS(=O)(=O)C2)c(C)c1C=O (configuration not stated),n,n,n,n,-36,n
Cc1ccc(Cn2c(C(CO)Nc3nc(-c4ccc(F)cc4)cs3)nc3ccccc32)cc1 (configuration not stated),n,x,n,u,n,u
CCN(CC(=O)Nc1ccc2c(c1)OCCO2)C(=O)/C=C/c1cccc(Br)c1,12.6µM,n,n,n,n,n
COc1ccc(NC(=O)CSc2ccc(-c3ccccn3)nn2)cc1OC,n,n,n,n,n,n
Cc1nnc(SCC(=O)Nc2ccc(OC(F)F)c(Cl)c2)n(N)c1=O,n,n,n[1.84 µM],n,-40,n
Cc1ccc(-c2cc(C#N)c3n(c2=O)CCC3)cc1,x,x,x,n,x,x
Cc1cc(C(=O)NN=Cc2cccc(O)c2)n[nH]1,x,x,x,n,x,x
O=C(Nc1ccccc1)Nc1cccc2ccccc12,n,n,n,n,n,n
CCCSc1ncc(Cl)c(C(=O)Nc2ccc(S(=O)(=O)N3CCCC(C)C3)cc2)n1 (configuration not stated),n,x,x,n,x,n
CN(C)N=Nc1ccc(/C=C2\C=Cc3ccccc32)cc1,x,x,n,x,x,x
CCOC(=O)N1CCN(/[N+]([O-])=N/Oc2ccc([N+](=O)[O-])cc2[N+](=O)[O-])CC1,x,x,n,x,x,x
O=C(Nc1ccc(F)c(F)c1)c1cnn2c1NC(=C1CC1)C=C2C(F)F,x,x,n,x,x,x
CN1C2=N[C@@H](c3ccc4c(c3)OCO4)CC(=O)N2/C(=C\c2ccccc2)[C@@H]1c1ccccc1,x,x,x,n,x,x
CC(=O)Nc1ccc(NC(=O)c2nc(SCc3ccccc3F)ncc2Cl)cc1,x,x,32µM,x,x,x
CCOc1ccc(N2C(=O)CC(Sc3n[nH]c(-c4ccccc4)n3)C2=O)cc1 (configuration not stated),3.55µM,n,n,n,n,n
O=S(=O)(O)c1c(NS(=O)(=O)c2ccccc2)ccc2ccccc12,x,x,n,x,x,x
COc1ccc(-c2nn3c(C4CCCCC4)nnc3s2)cc1OC,20µM,n,n,u,n,n
CC(C)C1C(=O)N(Cc2cn(CCC3OCCO3)nn2)CCS(=O)(=O)N1Cc1ccc(-c2ccccc2Cl)cc1 (configuration not stated),35.5µM,x,u,u,n,n
O=C(N/N=C/c1cc([N+](=O)[O-])ccc1O)Nc1ccccc1,n[9.22 µM],n,n,n,n,n

# High-throughput results deposited in PubChem BioAssay by National Center for Advancing Translational Sciences (NCATS).
